Test results reported in PubChem BioAssay (NCI).
About 79,000 compounds went through this panel and 15% of them were active in at least one assay; those are over-represented in the sample as a whole. Calls of active or inactive are those of the source. Cut-off read from the data, not from the text of the source: active = growth inhibition above about 70%; inactive = the rest.

Legend:
[1] = NCI Yeast Anticancer Drug Screen. Data for the mec2-1 strain (AID 157); conditions: S. cerevisiae mec2-1 strain, stronger effect = higher value
Summary of the method: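 Cells of the genetically defined mec2-1 yeast strain are incubated with test compound. Inhibition of growth is calculated against vehicle-treated controls.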

[2] = NCI Yeast Anticancer Drug Screen. Data for the sgs1 mgt1 strain (AID 161);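 note: 0% = growth of cultures given vehicle only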; conditions: S. cerevisiae sgs1 mgt1 strain, stronger effect = higher value
Summary of the method: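 Test agents were incubated with a DNA-repair-mutant yeast strain. Growth was then read and compared against vehicle-treated controls.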

[3] = NCI Yeast Anticancer Drug Screen. Data for the CLN2oe strain (AID 163);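 note: 0% = growth of vehicle-only control cultures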; conditions: S. cerevisiae CLN2oe strain, stronger effect = higher value
Summary of the method: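 Strain altered in cell-cycle control, incubated with compound; growth compared to solvent-treated controls.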

[4] = NCI Yeast Anticancer Drug Screen. Data for the cln2 rad14 strain (AID 165);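 note: 0% = growth equal to vehicle treated cultures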; conditions: S. cerevisiae cln2 rad14 strain, stronger effect = higher value
Summary of the method: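 The screen exposed genetically defined yeast (cln2 rad14) to test compounds and scored growth inhibition relative to vehicle-treated controls.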

[5] = NCI Yeast Anticancer Drug Screen. Data for the bub3 strain (AID 167); conditions: S. cerevisiae bub3 mutant strain, stronger effect = higher value
Summary of the method: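 Compounds were applied to a genetically altered yeast strain carrying a cell-cycle control defect. Growth inhibition was scored against vehicle-treated controls.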

[6] = NCI Yeast Anticancer Drug Screen. Data for the wt2 strain (AID 169);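 note: 0% = growth of vehicle-treated yeast cultures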; conditions: S. cerevisiae wt2 strain growth inhibition, stronger effect = higher value
Summary of the method: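 Steps: yeast strain treated with compound; growth recorded; inhibition calculated relative to cultures given vehicle alone.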

[7] = NCI Yeast Anticancer Drug Screen. Data for the mlh1 strain (AID 171);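 note: 0% = growth of vehicle-treated control cultures of the same strain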; conditions: S. cerevisiae mlh1 strain growth inhibition, stronger effect = higher value
Summary of the method: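 Yeast screen: mutant strain plus compound, growth scored against vehicle control wells.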

[8] = NCI Yeast Anticancer Drug Screen. Data for the sgs1 strain (AID 173);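 note: 0% = growth of vehicle-only control cultures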; conditions: S. cerevisiae sgs1 mutant, stronger effect = higher value
Summary of the method: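 Inhibition of yeast growth served as the measure. The mutant strain was treated with each compound, and growth was normalised to cultures receiving vehicle alone.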

[9] = NCI Yeast Anticancer Drug Screen. Data for the mlh1 rad18 strain (AID 175); conditions: S. cerevisiae mlh1 rad18 strain growth inhibition, stronger effect = higher value
Summary of the method: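 Compound-treated yeast growth, normalised to vehicle controls. Strain bears defined DNA repair mutations.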

[10] = NCI Yeast Anticancer Drug Screen. Data for the rad52 strain (AID 147);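 note: 0% = growth of vehicle-treated control cultures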; conditions: S. cerevisiae rad52 mutant growth inhibition, stronger effect = higher value
Summary of the method: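 Genetically altered yeast (DNA damage repair defect) treated with compound; inhibition calculated relative to vehicle.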

[11] = NCI Yeast Anticancer Drug Screen. Data for the wt1 strain (AID 149);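 note: 0% = growth of vehicle-treated wt1 cultures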; conditions: S. cerevisiae wt1 strain (SPY 50644) growth inhibition, stronger effect = higher value
Summary of the method: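 Yeast wt1 strain exposed to compounds; growth inhibition measured relative to vehicle-treated controls.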

[12] = NCI Yeast Anticancer Drug Screen. Data for the rad50EPP+ strain (AID 151);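 note: 0% = growth of vehicle-treated control cultures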; conditions: S. cerevisiae rad50 mutant strain, stronger effect = higher value
Summary of the method: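 Strain rad50EPP+; compound exposure; % growth inhibition vs vehicle.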

[13] = NCI Yeast Anticancer Drug Screen. Data for the rad50 strain (AID 155);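 note: 0% = growth of vehicle-only cultures of the same strain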; conditions: S. cerevisiae rad50 strain growth inhibition, stronger effect = higher value
Summary of the method: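 Yeast carrying a defined DNA repair defect were exposed to test compounds, and growth was compared with vehicle-treated controls to give percent inhibition.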

[14] = NCI Yeast Anticancer Drug Screen. Data for the rad14 strain (AID 159);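 note: 0% = growth of vehicle-treated control cultures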; conditions: S. cerevisiae rad14 strain growth inhibition, stronger effect = higher value
Summary of the method: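 Yeast cells carrying a defined DNA-repair defect were exposed to compounds, and growth inhibition was calculated relative to vehicle-treated control cultures.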

[15] = NCI Yeast Anticancer Drug Screen. Data for the rad18 strain (AID 177); conditions: S. cerevisiae rad18 mutant growth inhibition, stronger effect = higher value
Summary of the method: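 Inhibition values reflect reduced yeast growth compared with vehicle-treated controls, using a strain engineered with a DNA damage repair defect.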

[16] = at 5.0 µM (retest, dose inferred, filed as 0.5)
[17] = at 50.0 µM (retest, dose inferred, filed as 5.0)

Measured: growth inhibition

Cn1c(=O)c2ccccc2c2ccccc21
inactive: [1]; [16] -45% | [1]; at 11.0 µM 11% | [1]; at 33.0 µM 26% | [1]; [17] 5% | [1]; at 100.0 µM 52% | [2]; [16] -64% | [2]; [17] 35% | [3]; at 1.2 µM 1% | [3]; at 3.7 µM 0% | [3]; at 11.0 µM 7% | [3]; at 33.0 µM 22% | [3]; at 100.0 µM 51% | [4]; [16] -54% | [4]; [17] -6% | [5]; at 1.2 µM -5% | [5]; at 3.7 µM -2% | [5]; [16] -69% | [5]; at 11.0 µM 5% | [5]; at 33.0 µM 29% | [5]; [17] 5% | [5]; at 100.0 µM 51% | [6]; at 1.2 µM -1% | [6]; at 3.7 µM -1% | [6]; at 11.0 µM -2% | [6]; at 33.0 µM 21% | [6]; at 100.0 µM 50% | [7]; at 1.2 µM 8% | [7]; at 3.7 µM -5% | [7]; at 11.0 µM 4% | [7]; at 33.0 µM 46% | [7]; at 100.0 µM 59% | [8]; at 1.2 µM -2% | [8]; at 3.7 µM -1% | [8]; at 11.0 µM -2% | [8]; at 33.0 µM 43% | [8]; at 100.0 µM 66% | [9]; [16] -114% | [9]; [17] 36%
active: [1]; at 50.0 µM 75.1% | [2]; at 50.0 µM 84.9% | [4]; at 50.0 µM 70.5% | [5]; at 50.0 µM 85.8% | [9]; at 50.0 µM 96.3%

C[CH2][Sn]([CH2]C)([O]C(=O)C(OC(C)=O)c1ccccc1)[O]C(=O)C(OC(C)=O)c1ccccc1 (stereo unspecified)
active: [10]; at 33.0 µM 71% | [10]; at 100.0 µM 92% | [11]; at 100.0 µM 91% | [13]; at 100.0 µM 91% | [1]; at 100.0 µM 91% | [3]; at 100.0 µM 90% | [5]; at 100.0 µM 88% | [6]; at 100.0 µM 93% | [7]; at 100.0 µM 93% | [8]; at 33.0 µM 78% | [8]; at 100.0 µM 94% | [15]; at 33.0 µM 77% | [15]; at 100.0 µM 92%
inactive: [10]; at 1.2 µM 3% | [10]; at 3.7 µM 3% | [10]; at 11.0 µM 15% | [11]; at 1.2 µM 0% | [11]; at 3.7 µM 0% | [11]; at 11.0 µM 5% | [11]; at 33.0 µM 47% | [12]; at 1.2 µM 0% | [12]; at 3.7 µM 2% | [12]; at 11.0 µM 7% | [12]; at 33.0 µM 9% | [12]; at 100.0 µM 9% | [13]; at 1.2 µM -4% | [13]; at 3.7 µM 4% | [13]; [16] 13% | [13]; at 11.0 µM -2% | [13]; at 33.0 µM 67% | [13]; [17] 25% | [13]; at 50.0 µM 37.7% | [1]; at 1.2 µM 1% | [1]; at 3.7 µM 5% | [1]; [16] -13% | [1]; at 11.0 µM 14% | [1]; at 33.0 µM 65% | [1]; [17] 6% | [1]; at 50.0 µM 35.1% | [14]; at 1.2 µM -2% | [14]; at 3.7 µM -3% | [14]; at 11.0 µM 2% | [14]; at 33.0 µM 14% | [14]; at 100.0 µM 57% | [2]; [16] 7% | [2]; [17] 10% | [2]; at 50.0 µM 20.5% | [3]; at 1.2 µM -15% | [3]; at 3.7 µM -3% | [3]; at 11.0 µM 4% | [3]; at 33.0 µM 47% | [4]; [16] 8% | [4]; [17] 44% | [4]; at 50.0 µM -23.2% | [5]; at 1.2 µM 1% | [5]; at 3.7 µM 4% | [5]; [16] -13% | [5]; at 11.0 µM 12% | [5]; at 33.0 µM 53% | [5]; [17] 54% | [5]; at 50.0 µM 54.4% | [6]; at 1.2 µM -1% | [6]; at 3.7 µM -2% | [6]; at 11.0 µM 1% | [6]; at 33.0 µM 57% | [7]; at 1.2 µM 1% | [7]; at 3.7 µM 0% | [7]; at 11.0 µM 4% | [7]; at 33.0 µM 47% | [8]; at 1.2 µM -1% | [8]; at 3.7 µM 4% | [8]; at 11.0 µM 15% | [9]; [16] 2% | [9]; [17] 10% | [9]; at 50.0 µM 18.4% | [15]; at 1.2 µM 4% | [15]; at 3.7 µM 16% | [15]; at 11.0 µM 37%
